From PMC13494018

What follows are binders tested against control:Baker_PD-L1, Q9NZQ7.
Chain of control:Baker_PD-L1, Q9NZQ7 (Q9NZQ7 whole entry): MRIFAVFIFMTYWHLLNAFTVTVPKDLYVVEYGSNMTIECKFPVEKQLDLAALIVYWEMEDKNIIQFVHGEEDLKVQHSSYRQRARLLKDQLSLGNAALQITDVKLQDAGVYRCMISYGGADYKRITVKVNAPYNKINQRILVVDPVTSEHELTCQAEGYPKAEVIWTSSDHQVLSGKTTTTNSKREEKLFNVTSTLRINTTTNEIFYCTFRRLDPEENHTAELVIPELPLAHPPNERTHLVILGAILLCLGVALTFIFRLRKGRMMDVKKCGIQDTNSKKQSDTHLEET

Row | Binder | binding in a display sort
1 | Pdl1_binder_AF2_65 (protein) ETVRVDATTKETALALMEMGEKAGLKVVIGLTSKEDAEEVAEIAKKKGKFEVFHI | not found (inactive)
2 | Pdl1_binder_AF2_61 (protein) MYVVVAKGTEQQAKLFALIARDRGHEAEVEGDTAVVKTDDLEEAEKLAELARELGMEAEVIE | not found (inactive)
3 | Pdl1_binder_AF2_79 (protein) KREEALRKAAEAAVKAMEMAKKASDEAKVEIMEHFSRAMRAIKEGDFEEAIRHLRKAAEVAEEKVGKEVGEFIREAAREVERIA | not found (inactive)
4 | Pdl1_binder_AF2_86 (protein) MRLTIGIAETEEEAEELARRFREEGVEDFVVVTDLEEAVAIAREAGVPTTILAPKGFDTKALLKAAMELNEAGIPTSVQHIP | not found (inactive)
5 | Pdl1_binder_AF2_64 (protein) EEEEKKEKANLLRVEAAQKLSLVAEALPEVREKALEAIRKIFDKETIEEGVELAREIAERVAAEGTEEQARLAREAVEKAEEALKLEK | not found (inactive)
6 | Pdl1_binder_AF2_76 (protein) MYEVVIEGEKSVAEFIKLIAEQLGAEAEVEGDKAVIRTERREDAERLAEAAKRFGAEAEVRE | binds (active)
7 | Pdl1_binder_AF2_87 (protein) ERREELEAIAKATESLAELLELGEKDPEVRKAALRAAQIVAERLAERAEELGAEEAAELLRKAAEDPENALRYVREAAEKLRAEAEAL | not found (inactive)
8 | Pdl1_binder_AF2_92 (protein) PKVVVEADTEEEAEKMAKKFREMGAEAEIEGKTVVATSDSEELIKLIAVIARDRGLKAEVIP | not found (inactive)
9 | Pdl1_binder_AF2_72 (protein) DEMDKLKVEAMKYGSKAIKIASEKDEELAERAAEALSLAMTDPEKGAKELRKIAEELEEKGLPEAAEYLRKAADYFERYAKLLKE | not found (inactive)
10 | Pdl1_binder_AF2_73 (protein) DEARDEAITELMLVASRALKAGPALAEAVELLLEAIHLAVEGRLEEAAELAERAAELAREAGDEEVAEEAERAAELARRAAEEEE | not found (inactive)
11 | Pdl1_binder_AF2_85 (protein) EARELVKEAVEKFEKAAEEALKDFEKAEKLAKEALEKLYEAAKLDPSLRPVYQEAALHLVKALAHDDDPEKASEELKKAAEVAKKELE | not found (inactive)
12 | Pdl1_binder_AF2_93 (protein) REEKIEKVREAAEEAKKAGAIEDYEIEGDEVKFYRKDWKPESLLIVMKAAQVAALEGFKPTIVKS | not found (inactive)
13 | Pdl1_binder_AF2_91 (protein) DEKFKKIKKMAKVFSESTGKEIEVEKKGDEFIITAKDADEATYQAAKLLKARAEDLGVKARFKEA | not found (inactive)
14 | Pdl1_binder_AF2_66 (protein) REQIYEQFLELAKAEAREFPGVVDVSREGDTLIVTTKTEEAAKEFEKRLQPIADSVGVKLETKVA | not found (inactive)
15 | Pdl1_binder_AF2_95 (protein) LEEERREFEEVLERLLEVAEEDPEVRERAEEMVRRAREVAEREGVAAGAAEAAVGALRIASEASEEVRKRYLELASELQAIGQRVVRA | not found (inactive)

These binders were tested against CD276, Q5ZPR3.
Chain of CD276, Q5ZPR3 (Q5ZPR3 whole entry): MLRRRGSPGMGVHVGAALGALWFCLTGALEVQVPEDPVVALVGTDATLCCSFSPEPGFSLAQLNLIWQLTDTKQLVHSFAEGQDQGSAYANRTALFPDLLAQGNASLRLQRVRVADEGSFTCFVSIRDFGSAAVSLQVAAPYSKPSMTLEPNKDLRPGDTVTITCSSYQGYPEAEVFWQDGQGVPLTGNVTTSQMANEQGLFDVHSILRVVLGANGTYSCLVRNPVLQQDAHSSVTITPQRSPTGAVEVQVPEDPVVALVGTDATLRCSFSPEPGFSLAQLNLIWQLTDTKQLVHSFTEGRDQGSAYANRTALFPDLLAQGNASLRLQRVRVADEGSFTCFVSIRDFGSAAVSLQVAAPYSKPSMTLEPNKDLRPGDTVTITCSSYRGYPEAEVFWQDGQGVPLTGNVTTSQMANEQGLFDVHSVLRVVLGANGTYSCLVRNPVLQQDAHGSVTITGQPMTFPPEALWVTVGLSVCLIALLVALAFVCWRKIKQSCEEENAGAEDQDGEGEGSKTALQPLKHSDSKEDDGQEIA

Row | Binder | binding in a display sort
16 | design_391_ca6baf5d-2451-47ba-bffc-fc886679966a_158_dldesign_0_cycle1_af2pred (protein) AEEKRKKAQELYEKAIAEAKELAKKGDIGALLKVTMDAAKEILELDPSLEPLAEALRKQGTALAQEAIAAAIAAAA | not found (inactive)
17 | design_391_ca6baf5d-2451-47ba-bffc-fc886679966a_175_dldesign_0_cycle1_af2pred (protein) DEKLKKAEELAKQAAKATLTPTGKAEFDKLANEAMKLVSQLFKEDPAKGQKAAKALSEAIDQAKANAALAAAAA | not found (inactive)
18 | design_391_ca6baf5d-2451-47ba-bffc-fc886679966a_164_dldesign_0_cycle1_af2pred (protein) AGKVGELAAETLKVAAEARRVAAELPEIREEVTARTSRLVAEAFRAALSGTDEDTAKRALEELKRLLEEARELLEEA | not found (inactive)
19 | design_391_ca6baf5d-2451-47ba-bffc-fc886679966a_219_dldesign_0_cycle1_af2pred (protein) AEAERRREEVIREAREAAERLREAGREASPELRALAEATAQTVLLLVEGGEANSPELGLRVAERALELARRTLEEVRAG | not found (inactive)
20 | design_391_ca6baf5d-2451-47ba-bffc-fc886679966a_206_dldesign_0_cycle1_af2pred (protein) DWQAVALQAAEAAAQAAKEDPENAALFNEAAHLLLLAVARPETALELTEKALKLAEKAAKTGSELAKKAYELTKEALELLKAA | not found (inactive)
